Measured values reported in PubChem BioAssay AID1159580 (chemical genetic matrix, 2015).
In all, about 5,500 compounds went through this assay and about 2,000 (36%) were called active. Another 18% or so got no clear call; they are omitted. Cut-off read from the data, not from the text of the source: active = normalized growth mostly below about 0.91 (no sharp cut-off); inconclusive = no clear call, values can overlap the other calls; inactive = mostly above about 0.92. Some of the results follow.

Test: chemical genetic growth profiling, strain panel (AID 1159580);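 note: tested at 20 µM; growth read once vehicle control cultures reached saturation at 30 °C; 1 = growth at the plate median or of vehicle wells; lower values mean less growth of the strain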
Details: S. cerevisiae deletion strains, growth OD

Measured: normalized growth

CC(C)(C)c1ccc(-c2cc(NC(=O)c3ccc(Cl)cc3)n[nH]2)cc1
active: locus YPL256C, strain CLN2, active compounds read low 1.21 [resistant]
inactive: locus YAR019C, strain CDC15, active compounds read low 0.986 | locus YBL105C, strain PKC1, active compounds read low 1.02 | locus YBR135W, strain CKS1, active compounds read low 1.02 | locus YBR136W, strain MEC1, active compounds read low 1.01 | locus YBR160W, strain CDC28, active compounds read low 0.99 | locus YDL017W, strain CDC7, active compounds read low 1 | locus YDL028C, strain MPS1, active compounds read low 1.03 | locus YDL101C, strain DUN1, active compounds read low 1.01 | locus YDL108W, strain KIN28, active compounds read low 1.01 | locus YDL132W, strain cdc53, active compounds read low 1.03 | locus YDL214C, strain PRR2, active compounds read low 1.04 | locus YDR052C, strain DBF4, active compounds read low 0.995 | locus YDR054C, strain cdc34, active compounds read low 1.01 | locus YDR226W, strain ADK1, active compounds read low 1.01 | locus YDR477W, strain SNF1, active compounds read low 1.02 | locus YER123W, strain YCK3, active compounds read low 1.01 | locus YER133W, strain GLC7, active compounds read low 1.02 | locus YFL009W, strain cdc4, active compounds read low 1.02 | locus YFL029C, strain CAK1, active compounds read low 1.01 | locus YFR003C, strain YPI1, active compounds read low 1.01 | locus YFR019W, strain FAB1, active compounds read low 1.01 | locus YFR028C, strain CDC14, active compounds read low 1.01 | locus YGR040W, strain KSS1, active compounds read low 1.03 | locus YGR052W, strain FMP48, active compounds read low 0.995 | locus YGR092W, strain DBF2, active compounds read low 0.933 | locus YHR030C, strain SLT2, active compounds read low 1.08 | locus YHR079C, strain IRE1, active compounds read low 1.1 | locus YHR082C, strain KSP1, active compounds read low 1.1 | locus YHR205W, strain SCH9, active compounds read low 0.96 | locus YIL147C, strain SLN1, active compounds read low 1.04 | locus YJL095W, strain BCK1, active compounds read low 0.999 | locus YJL128C, strain PBS2, active compounds read low 0.978 | locus YJL157C, strain FAR1, active compounds read low 1.01 | locus YJR016C, strain ILV3, active compounds read low 1.03 | locus YJR066W, strain TOR1 (second series), active compounds read low 0.983 | locus YJR066W, strain TOR1, active compounds read low 1.05 | locus YKL048C, strain ELM1, active compounds read low 1.03 | locus YKL067W, strain YNK1, active compounds read low 1.02 | locus YKL101W, strain HSL1, active compounds read low 1.05 | locus YKL193C, strain SDS22, active compounds read low 1.03 | locus YKL203C, strain TOR2, active compounds read low 1.09 | locus YLR113W, strain HOG1, active compounds read low 1.03 | locus YLR133W, strain CKI1, active compounds read low 1.02 | locus YLR403W, strain SFP1, active compounds read low 0.971 | locus YML070W, strain DAK1, active compounds read low 1.04 | locus YMR001C, strain CDC5, active compounds read low 1 | locus YMR205C, strain PFK2 (second series), active compounds read low 0.99 | locus YMR277W, strain FCP1, active compounds read low 1.02 | locus YNL006W, strain LST8, active compounds read low 0.999 | locus YNL020C, strain ARK1, active compounds read low 1.03 | locus YNL161W, strain CBK1, active compounds read low 1.02 | locus YNL183C, strain NPR1, active compounds read low 1.04 | locus YNL207W, strain RIO2, active compounds read low 1.01 | locus YNL222W, strain SSU72, active compounds read low 0.992 | locus YNL307C, strain MCK1 (second series), active compounds read low 1 | locus YOL078W, strain AVO1, active compounds read low 1.01 | locus YOL136C, strain PFK27, active compounds read low 1.03 | locus YOR061W, strain CKA2, active compounds read low 0.993 | locus YOR119C, strain RIO1, active compounds read low 1.1 | locus YOR231W, strain MKK1, active compounds read low 1.02 | locus YOR329C, strain SCD5, active compounds read low 1.04 | locus YPL031C, strain PHO85, active compounds read low 1.02 | locus YPL153C, strain RAD53, active compounds read low 1.01 | locus YPL204W, strain HRR25, active compounds read low 1.01 | locus YPL209C, strain IPL1, active compounds read low 1.01 | locus YPR025C, strain CCL1, active compounds read low 1 | locus YPR106W, strain ISR1, active compounds read low 1.01 | locus YPR111W, strain DBF20, active compounds read low 1 | strain NNK1, active compounds read low 1.01 | strain TSCII, active compounds read low 1.03
